# Bioassay records from PubChem.
# PLK1 kinase inh: blocks human PLK1 kinase activity; 97,000 compounds, 0.53% hits; recombinant PLK1 kinase, TR-FRET peptide phosphorylation; AID 619; P53350; inhibition, % at 10 µM;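 active = inhibition of 50% or more in the single-concentration screen; inactive = inhibition below 50%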;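 note: 0% = DMSO max control and 100% = H-89 dihydrochloride min control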
# CYP2C19 activ: cytochrome P450 2C19 (human) activation | 96,000 tested, under 10 active | recombinant CYP2C19, luciferin-H EGE luminescence; stronger effect = higher value; 0 = fully inhibited enzyme, 1 = untreated enzyme | activation factor at 5 µM | AID 1025;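 active = activation factor of at least 2 at 5 µM in the primary screen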;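 note: 0 = wells with 2.5 mM tranylcypromine and 1 = vehicle-only wells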
# Target sequence (P33261 whole entry, looked up): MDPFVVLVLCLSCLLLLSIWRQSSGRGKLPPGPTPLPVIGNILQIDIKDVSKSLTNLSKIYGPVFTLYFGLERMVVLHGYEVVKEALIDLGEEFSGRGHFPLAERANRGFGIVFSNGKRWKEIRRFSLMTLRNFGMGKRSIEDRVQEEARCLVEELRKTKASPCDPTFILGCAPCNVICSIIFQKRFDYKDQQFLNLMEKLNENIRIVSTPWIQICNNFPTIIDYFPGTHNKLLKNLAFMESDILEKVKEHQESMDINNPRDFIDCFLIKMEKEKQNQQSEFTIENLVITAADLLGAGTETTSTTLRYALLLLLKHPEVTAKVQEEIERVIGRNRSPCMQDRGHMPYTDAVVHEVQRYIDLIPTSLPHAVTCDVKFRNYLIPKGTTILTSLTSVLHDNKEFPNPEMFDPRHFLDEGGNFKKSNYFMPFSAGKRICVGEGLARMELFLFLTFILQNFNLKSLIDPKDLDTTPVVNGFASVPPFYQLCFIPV
# PLK1 PBD inh: inhibitors of human Plk1 polo box domain binding; AID 693; inhibition, %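 (tested at about 20 µM)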; 97,000 compounds, 0.13% hits; Plk1 PBD phosphopeptide binding, fluorescence polarization; in the data active = inhibition above about 34%, passing the limit was not always enough
# CYP2C9 activ: CYP2C9 (human) activation | P11712 | recombinant CYP2C9, luciferin-H conversion, luminescence; stronger effect = higher value; factor 1 = untreated enzyme, 0 = blocked | activation factor at 5 µM | 96,000 compounds, 1.4% hits;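 active = activation factor of 2 or more for CYP2C9 at a 5 µM dose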;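 note: 0 = sulfaphenazole-blocked wells and 1 = vehicle-only wells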
# CYP2C19 inh: inhibitors of human CYP2C19. P33261. CYP2C19 Supersomes, luciferin-H EGE luminescence, 30 min. inhibition, % at 5 µM. 96,000 compounds, 21% hits;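 active = CYP2C19 inhibition above a set limit at 5 µM in the primary screen, cut at about 50% in these data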;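 note: plate controls were negative control wells for no effect and 2.5 mM tranylcypromine positive control for full effect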
# CYP2C9 inh: human CYP2C9 inhibition; AID 777; 96,000 compounds, 20% hits; P11712; CYP2C9 Supersomes, luciferin-H conversion, luminescence; inhibition, % at 5 µM;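 active = blocking of liver enzyme CYP2C9 beyond about 50% at 5 µM, limit read from the data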
# * marks the source's active call; other numbers are inactive results; · = not tested or not shown. Compounds with a hit are over-represented: about 28% of the library has one in this group of screens.
SMILES,PLK1 kinase inh,CYP2C19 activ,PLK1 PBD inh,CYP2C9 activ,CYP2C19 inh,CYP2C9 inh
Cc1ccc(-c2c(=O)n(OCc3ccccn3)c3ccccc3[n+]2[O-])cc1,-6.1,0.9,-0.1,1,8.5,3.8
Nc1c(C(=O)NC2CCCC2)sc2nc(-c3cccs3)ccc12,·,0.3,·,0.6,71.9*,43.6
O=C(COc1c(Br)cc(Br)c2cccnc12)N1CCc2ccccc2C1,1.3,1,3.1,1.3,3.1,-33.9
COc1ccc(CCNC(=O)CCNS(=O)(=O)c2cccc3nsnc23)cc1OC,·,0.3,·,0.6,72.5*,35.1
Cc1nc(SCC(=O)c2ccc(Cl)cc2)c([N+](=O)[O-])[nH]1,-8.2,0.5,10.3,0.5,53.4*,47.8
Cc1ccc(NC(=O)C(=O)NCc2ccc(/C=C(/C#N)C(=O)NCc3cccnc3)o2)cc1,-20.1,0.9,-0.2,0.4,12.1,58.4*
COc1ccc(OC)c2[nH]c(=O)c(CCNS(=O)(=O)c3ccc(C)cc3)cc12,-8.4,0.7,-8.7,0.3,30.8,67.8*
O=S(=O)(/N=C(/Sc1ccccc1)c1ccccc1)c1ccccc1,-10.2,0,-7.8,0,96.1*,95.5*
COc1ccc(NS(=O)(=O)c2ccc(SC)cc2)c(OC)c1,-27.7,0.1,19.1,1.6,87.0*,-60.1
O=C(c1noc2c1CCc1ccccc1-2)N1CCOCC1,-9.8,0.9,7.8,3.2*,11.6,-216.0
O=C(CN1CCC(n2nnc3cc(F)ccc32)CC1)Nc1ccc2c(c1)CCC2,-3.7,0.6,-2.9,0.6,44.1,44.6
Cn1c(=O)c2c(nc(N3CCCCC3)n2CCSc2nc3ccccc3o2)n(C)c1=O,-8.3,·,-24.7,·,·,·
CC(C)N(Cc1nc(-c2ccc(Cl)cc2)no1)C(=O)CCC1CCCC1,-9.8,0.7,-14.9,0.7,29.8,33.1
O=C(OCc1c(F)cccc1Cl)c1cnccn1,2.1,0.9,-23.8,1.3,6.5,-34.3
COc1ccc2c(C(=O)CN3CC(C)OC(C)C3)c[nH]c2c1 (stereo not given),-10.2,0.5,-8.8,0.8,53.0*,21.1
COc1ccc(C)cc1NC(=O)c1ccc(N(C)S(C)(=O)=O)cc1,-6.7,0.7,6.1,2.5*,31.7,-146.6
COc1ccc(OC2C(=O)N(Cc3ccc(F)cc3)C2c2ccc(OC)c(OC)c2)cc1 (stereo not given),-0.8,0.3,-16.6,0.4,72.5*,59.6*
Cc1ccc(-c2nn3c(C)nnc3c3ccccc23)cc1S(=O)(=O)NC(C)c1ccccc1 (stereo not given),-6.6,0.5,-7.7,0.3,50.2*,72.8*
CC(=O)Nc1ccc(Oc2ncccn2)cc1,-7.3,1.1,-9.4,1.1,-13.8,-10.5
C=CCOn1c(=O)c(-c2ccc(OC)c(OC)c2)[n+]([O-])c2ccccc21,9.6,1.1,-19.8,1,-6.1,1.0
C=CCn1c(SCC(=O)c2c(N)n(CCC)c(=O)n(C)c2=O)nc2sc(CC)cc2c1=O,-1.7,0.9,-26.8,0.6,5.1,43.0
CCOc1ccc(S(=O)(=O)Nc2cccc(C(=O)N3CCN(c4ccc(OC)cc4)CC3)c2)cc1,7.2,0.4,-15.0,0.4,61.8*,60.3*
C=CCn1c(N2C(=O)CC(Cc3ccccc3)C2=O)nc2ccccc21 (stereo not given),-8.6,0.2,-23.3,1,79.3*,-2.8
CCn1c(CSc2nc(C)cc(C)n2)nnc1SCC(=O)Nc1nc(-c2ccccc2)cs1,-1.2,1,14.2,1.3,3.7,-32.5
O=C(O)C1C2CCC(O2)C1C(=O)NCc1ccncc1 (stereo not given),-6.5,0.7,-27.9,0.7,34.8,30.4
SMILES,PLK1 kinase inh,CYP2C19 activ,PLK1 PBD inh,CYP2C9 activ,CYP2C19 inh,CYP2C9 inh
CCOC(=O)c1cc(-c2ccc(/C=C3/C(=O)NC(=O)C(C#N)=C3C)o2)ccc1Cl,9.8,0.8,4.9,0.3,19.1,71.2*
CC(=O)Oc1ccc2cc(-c3nc4ccccc4n3C)c(=O)oc2c1,-14.7,1,-15.0,1.9,1.2,-87.7
O=C(Cc1c(F)cccc1Cl)N1CCCC1,-12.1,1.2,-21.0,1.2,-18.9,-15.9
CCOC(=O)N1CCC(N2C(=O)c3ccccc3C2Nc2ccc3c(c2)OCCO3)CC1 (stereo not given),-9.7,0.7,-9.6,0.5,33.4,46.6
CCC(CC)C(=O)NC12CC3CC(CC(C3)C1)C2,-5.8,0.9,21.7,0.9,12.6,13.9
CC(C)C(=O)Nc1cccc(C(=O)NCCc2ccc(S(N)(=O)=O)cc2)c1,-9.7,0.9,7.9,0.3,5.8,75.0*
Cc1[nH]nc2nc3c(c(OC(=O)c4ccccc4)c12)c(=O)n(C)c(=O)n3C,-9.4,1.2,7.8,0.7,-15.9,34.5
CC1CN(C2CCCCC2)c2nc3c(c(=O)[nH]c(=O)n3C)n2C1 (stereo not given),-10.5,0.9,1.6,0.4,6.7,55.7*
N#CC1=C(N)OC2=C(C(=O)CCC2)C1Cc1ccccc1 (stereo not given),13.2,·,-3.7,·,·,·
O=C(C1CC1)N1CCc2cc(S(=O)(=O)N(CCO)Cc3ccccc3)ccc21,-15.2,·,-13.3,·,·,·
Cc1ccc(NC(=O)CCn2cccc2)cc1,-10.6,0.1,6.3,0.6,91.6*,36.7
COCCCn1c(C)nc2c(c1=O)c1nc3ccccc3nc1n2CCc1ccccc1,-6.7,0.7,18.7,0.2,29.2,79.6*
CCOC(=O)C1CCCCN1Cc1cc(Cl)ccc1O (stereo not given),-29.0,0,6.4,0.1,98.9*,94.3*
Cc1c(C#N)c(N)c(C(=O)c2ccccc2)n1Cc1ccccc1,-5.8,0,-10.7,0.2,99.3*,75.8*
Cc1ccc(Cl)cc1N1CCN(C(=O)C2CCN(c3nnc(-n4cccc4)s3)CC2)CC1,·,0.6,·,0.1,38.2,85.1*
CCC(CC)C(=O)Nc1c2c(nn1-c1ccc(OC)cc1)CS(=O)(=O)C2,-15.8,1,14.8,0.5,1.9,54.6*
CCn1c(SCC(=O)NCC2CCCO2)nnc1-c1c[nH]c2ccccc12 (stereo not given),-11.7,0.9,0.4,1.6,12.3,-58.6
CC1CCCN(c2nc3c(c(=O)[nH]c(=O)n3C)n2CCCc2ccccc2)C1 (stereo not given),·,0.8,·,0.4,21.4,61.8*
Cc1cc(C)n(CC(=O)NCc2cc(-c3nn(C)c(=O)c4ccccc34)ccc2C)n1,-2.9,0.7,13.6,0.5,34.6,54.7*
C(=N\n1cncn1)/c1ccc(N2CCOCC2)cc1,-5.4,0.4,-6.5,0.6,63.3*,39.1
CCN(CC)CCCNC(=O)C1c2cc(OC)c(OC)cc2C(=O)N(C)C1c1cccs1 (stereo not given),9.1,0.3,-18.4,0.8,74.5*,19.1
Cc1cccc(OCC(=O)N/N=C/c2cn[nH]c2-c2ccc(Cl)c(Cl)c2)c1,-6.1,0.8,-25.9,0.4,22.5,56.6*
COc1ccc(C(=O)NCCn2cc(SCC(=O)Nc3cc(C)on3)c3ccccc32)cc1OC,-5.4,0.4,-25.0,0.6,56.0*,45.0
